Test results as given in PubChem BioAssay AID651717 (Broad Institute, 2012).
Hit rate of the full screen: of about 1,200 compounds, about 950 (79%) were called active. The set was probably picked from earlier hits. Only a sample is shown. Potency and affinity values are given separately. Unmarked numbers belong to inactive results.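 Rule for the calls: active = signal rises and fitted curve reaches 40% activity at or below the top valid tested dose, in every replicate test; inconclusive = replicate tests give mixed calls; inactive = the rest, including activity in the opposite direction.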

Test: compounds raising Bmi1 reporter signal – mouse embryonic stem cells, luciferase, cherry-pick, esBAF inhibitor project, dose response (AID 651717);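 note: luciferase knocked into Bmi1 locus with EF-1a renilla as cell number control; rising ratio signals esBAF inhibition which derepresses Bmi1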
Conditions: mESC Bmi1-luciferase reporter, firefly/renilla ratio, 24 h, hits give high values; at 35 µM unless noted
For Cc1ccc(S(=O)(=O)NCc2ccccc2)cc1C(=O)NC1CCC(C)CC1 (centres undefined), the max activity was 29.1% [at 4.2 µM]. CN(C)Cc1c(C(=O)N/N=C/c2ccccc2OCc2c(F)cccc2Cl)nnn1-c1nonc1N showed a max activity of 19.7% [at 4.2 µM]. Molecule C[C@H](CO)N1C[C@H](C)[C@@H](CN(C)S(=O)(=O)c2cn(C)cn2)OCCCC[C@H](C)Oc2ccc(NC(=O)Nc3ccc4c(c3)OCO4)cc2C1=O has a max activity of 18.2%. Molecule C[C@H]1CCCCO[C@@H](CN(C)C(=O)Nc2ccccc2)[C@@H](C)CN([C@@H](C)CO)C(=O)c2cc(NC(=O)Nc3ccc4c(c3)OCO4)ccc2O1 has a max activity of 11.1% [at 4.2 µM]. Work on O=C(O)C/C(=C\c1cc(Br)cs1)c1nc2ccccc2o1 yielded a max activity of 31.8%. In the case of Cc1cccc(N2CCN(C(=O)c3ccc4nc(N5CCCCC5)sc4c3)CC2)c1C, the max activity is reported as -28.5%. For O=C(CSc1nnc(Nc2ccccc2F)s1)Nc1cccc(S(=O)(=O)N2CCCCC2)c1, the max activity was 20.6% [at 16 µM]. With C[C@H](CO)N1C[C@H](C)[C@@H](CN(C)Cc2ccncc2)Oc2c(NC(=O)Nc3ccc4c(c3)OCO4)cccc2C1=O the max activity was 39.5% [at 0.26 µM]. Work on O=C1CCC[C@@H]2C[C@@]3(C[C@@H]4CCN1[C@H]24)Nc1cc(Cl)c(Cl)cc1NC3=NCc1ccccc1 yielded a max activity of 15.2% [at 4.2 µM]. CCCCC(=O)c1c(O)c2ccccc2oc1=O showed a max activity of 28.9%. O=C(Nc1ccc(F)c(Cl)c1)c1ccccc1NC(=O)C1CCCCC1C(=O)O (centres undefined) gave a max activity of 26.5%. O=C(O)CCN1C(=O)/C(=C\c2cccc(OCC(=O)Nc3ccc(Cl)cc3)c2)SC1=S gave a max activity of 38%. O=S(=O)(/N=C(/Nc1nc2ccccc2s1)c1ccccc1)c1ccccc1 showed a max activity of 34.6% [at 16 µM]. In the case of Clc1ccc(CSc2ncn(-c3ccccc3)n2)cc1, the max activity is reported as 27%. For Cc1cc(C)n2nc(SCc3nnc(SCc4ccccc4C)s3)nc2n1, the max activity was 26.5%. Molecule CN(C)Cc1c(O)ccc2c(=O)c(-c3ccc(Cl)cc3)coc12 has a max activity of 24.4%. With C[C@H](CO)N1C[C@H](C)[C@@H](CN(C)C(=O)Nc2ccc3c(c2)OCO3)Oc2c(NS(=O)(=O)c3cn(C)cn3)cccc2C1=O the max activity was 30.6%. With COc1ccc2c(c1OC)C(=O)OC2Nc1nc(-c2cc3cc([N+](=O)[O-])ccc3oc2=O)cs1 (centres undefined) the max activity was 38.4%. In the case of CCOc1ccc(/C=N/NC(=O)c2ccccc2O)cc1CN1CC2CC(C1)c1cccc(=O)n1C2 (centres undefined), the max activity is reported as 21.1% [at 16 µM]. Work on O=C(NN=C1CCCC1)c1ccccc1O yielded a max activity of 17.2% [at 4.2 µM]. C[C@H](CO)N1C[C@H](C)[C@H](CN(C)C(=O)Nc2ccccc2)OCCCC[C@H](C)Oc2ccc(NC(=O)Nc3ccc4c(c3)OCO4)cc2C1=O gave a max activity of -15.5% [at 0.26 µM]. COc1ccc(-c2noc(C3CCCN(C(=O)Nc4ccccc4)C3)n2)cc1 (centres undefined) showed a max activity of 16.1%. In the case of C[C@H]1CN([C@@H](C)CO)C(=O)c2cc(NC(=O)Cc3ccccc3)ccc2O[C@H]1CN(C)C(=O)Nc1ccc2c(c1)OCO2, the max activity is reported as 21% [at 0.5 µM]. CN(C)c1ccc(C(=O)Nc2cccc(S(=O)(=O)NC3=NCCCCC3)c2)cc1 showed a max activity of 11.6% [at 16 µM]. Molecule CCOC(=O)C1CCN(Cc2nc3ccc([N+](=O)[O-])cc3c(=O)n2-c2ccc(OC)cc2OC)CC1 has a max activity of 8.71% [at 4.2 µM]. Work on COc1ccc(CCC(=O)N/N=C/c2ccc3c(c2)OCO3)cc1 yielded a max activity of 7.2%. Work on O=C(Nc1cccc(F)c1)Nc1cccc(Cl)c1 yielded a max activity of 39.5% [at 16 µM]. Work on COc1ccc(NC(=O)Nc2cccc3c2O[C@@H](CN(C)C(=O)Nc2cccc4ccccc24)[C@H](C)CN([C@@H](C)CO)C3=O)cc1 yielded a max activity of 22.8%. For C[C@H]1CN([C@@H](C)CO)C(=O)c2cc(NS(=O)(=O)c3ccc(F)cc3)ccc2O[C@@H]1CN(C)C(=O)Nc1ccc2c(c1)OCO2, the max activity was 3.44% [at 4.2 µM]. C[C@H](CO)N1C[C@H](C)[C@H](CN(C)C(=O)NC2CCCCC2)OCCCC[C@H](C)Oc2ccc(NC(=O)Nc3ccc4c(c3)OCO4)cc2C1=O gave a max activity of 27%. With C[C@H]1CCCCO[C@H](CN(C)C(=O)NC2CCCCC2)[C@@H](C)CN([C@@H](C)CO)C(=O)c2cc(NC(=O)Nc3ccc4c(c3)OCO4)ccc2O1 the max activity was 10.1%. Cc1c(Cl)cccc1N1C(=O)CC(N(O)c2ccccc2)C1=O (centres undefined) gave a max activity of 13.3%. In the case of Cc1ccc(S(=O)(=O)Nc2cccc3c2O[C@H](CN(C)C(=O)Nc2ccc4c(c2)OCO4)[C@@H](C)CN([C@H](C)CO)C3=O)cc1, the max activity is reported as -41% [at 16 µM]. O=C(OCc1ccccc1)N1CCC2CC1c1ccc(/C=C/CCCCl)cc12 (centres undefined) showed a max activity of -25.2% [at 16 µM]. Work on C[C@H]1CN([C@@H](C)CO)C(=O)c2cccc(NC(=O)Nc3ccccc3)c2O[C@@H]1CN(C)C(=O)Nc1ccc2c(c1)OCO2 yielded a max activity of -6.52%. In the case of C[C@@H]1CN([C@@H](C)CO)C(=O)c2cccc(NC(=O)Nc3ccccc3)c2O[C@H]1CN(C)C(=O)Nc1ccc2c(c1)OCO2, the max activity is reported as -14.4%. Cc1ccc(S(=O)(=O)Nc2cccc3c2O[C@@H](CN(C)C(=O)Nc2ccc4c(c2)OCO4)[C@H](C)CN([C@@H](C)CO)C3=O)cc1 gave a max activity of -16.1%. CO[C@@H]1CN(C)C(=O)c2ccc(NC(=O)Nc3cccc(F)c3)cc2OC[C@@H](C)N(C(=O)Nc2c(C)noc2C)C[C@H]1C showed a max activity of 7.7% [at 0.56 µM]. Work on C[C@@H]1CN([C@H](C)CO)C(=O)c2cccc(NC(=O)Nc3ccc4c(c3)OCO4)c2O[C@H]1CN(C)Cc1ccccc1 yielded a max activity of 36.6% [at 0.26 µM]. O=C(NCc1cccs1)c1cc2c(s1)-c1ccccc1OC2 showed a max activity of 20.6% [at 8 µM]. For CCCOc1c(Br)cc(C2C3=C(CCCC3=O)N(CC)C3=C2C(=O)CCC3)cc1OC, the max activity was -53.8% [at 16 µM]. Molecule Cc1ccc(CN2CN(S(=O)(=O)c3cccs3)c3nc4ccccc4nc32)cc1 has a max activity of -38.8%. O=C(O)c1ccc(NCc2cccnc2)cc1 gave a max activity of 12.2%. For C[C@@H]1CN([C@@H](C)CO)C(=O)c2c(c3ccccc3n2C)-c2ccccc2CO[C@@H]1CN(C)C(=O)Nc1ccc2c(c1)OCO2, the max activity was -11.1%. C[C@@H]1CCCCO[C@@H](CN(C)S(=O)(=O)c2cn(C)cn2)[C@@H](C)CN([C@@H](C)CO)C(=O)c2cc(NC(=O)Nc3ccc4c(c3)OCO4)ccc2O1 gave a max activity of 3.24% [at 30 µM]. Work on CC1CCN(c2ccc(C(=O)NCc3cccs3)cn2)CC1 yielded a max activity of 20.2% [at 8 µM]. Molecule COc1ccc(N(CCC(=O)NCCc2ccccc2)S(=O)(=O)c2ccc(C)cc2C)cc1 has a max activity of 24.7% [at 8 µM]. COc1ccc(CN2C[C@@H](C)[C@H](OC)CN(C)C(=O)c3ccc(NC(=O)c4nc5ccccc5s4)cc3OC[C@H]2C)cc1 gave a max activity of 13.2% [at 3.8 µM]. In the case of Cc1ccc(CNC(=O)c2cccc3c2C(=O)c2ccc(N4CCC(C)CC4)cc2S3(=O)=O)cc1, the max activity is reported as -5.88% [at 0.5 µM]. In the case of O=C(NCc1cccs1)Nc1cccc(Cl)c1, the max activity is reported as -20.3%. C[C@@H]1CN([C@@H](C)CO)C(=O)c2cccc(NC(=O)Nc3ccc4c(c3)OCO4)c2O[C@H]1CN(C)Cc1ccc(Cl)c(Cl)c1 gave a max activity of -35% [at 18 µM]. In the case of C/C(=N\NC(=O)c1ccc(Cn2cc(Br)cn2)o1)c1ccc(NC(=O)c2ccoc2C)cc1, the max activity is reported as 18.3% [at 16 µM]. Work on Cc1cccc(-c2nnc(-c3cccc(NC(=O)Cc4cccs4)c3)o2)c1 yielded a max activity of 34.9%. Molecule Cc1ccc(S(=O)(=O)Nc2cccc(-c3ccc(N4CCCCCC4)nn3)c2)cc1 has a max activity of 29.4% [at 4.2 µM]. With Cc1ccc(S(=O)(=O)Nc2cccc(-c3ccc(N4CCCCCC4)nn3)c2)c(C)c1 the max activity was 27.4% [at 4.2 µM]. Work on C[C@@H]1CN([C@@H](C)CO)S(=O)(=O)c2ccc(-c3ccc(F)cc3)cc2O[C@H]1CN(C)C(=O)C1CC1 yielded a max activity of -26.9%. For C[C@H]1CCCCO[C@H](CN(C)C(=O)Nc2ccc(F)cc2)[C@@H](C)CN([C@@H](C)CO)C(=O)c2cc(NC(=O)Nc3ccc4c(c3)OCO4)ccc2O1, the max activity was -13.8% [at 8 µM]. C[C@@H]1CCCCO[C@@H](CN(C)Cc2ccncc2)[C@@H](C)CN([C@@H](C)CO)C(=O)c2cc(NC(=O)Nc3ccc4c(c3)OCO4)ccc2O1 showed a max activity of 11%. C[C@H](CO)N1C[C@H](C)[C@@H](CN(C)Cc2ccc(-c3ccccc3)cc2)Oc2c(NC(=O)Nc3ccc4c(c3)OCO4)cccc2C1=O gave a max activity of -20.6%. C[C@H]1CCCCO[C@@H](CN(C)Cc2ccncc2)[C@@H](C)CN([C@@H](C)CO)C(=O)c2cc(NC(=O)Nc3ccc4c(c3)OCO4)ccc2O1 showed a max activity of -19.5%. Molecule C[C@H](CO)N1C[C@H](C)[C@H](CN(C)Cc2ccncc2)OCCCC[C@H](C)Oc2ccc(NC(=O)Nc3ccc4c(c3)OCO4)cc2C1=O has a max activity of -10.9%. Work on CCc1c(C(=O)Nc2ccc(C)c(C)c2)[nH]c(C)c1C(C)=O yielded a max activity of 13.1% [at 4.2 µM]. O=C(CNc1ccc(Br)cc1)c1ccc(Br)s1 showed a max activity of 12.9% [at 4.2 µM]. COc1ccc2oc(C(=O)OCC(=O)Nc3ccc(C)c(S(=O)(=O)N4CCOCC4)c3)c(C)c2c1 gave a max activity of 34.7%.
